Hits are enriched below; roughly 8% of the tested compounds scored in any of these assays.
LASV entry inh: qHTS for Inhibitors of binding or entry into cells for Lassa Virus. Potency, µM (titrated, usually from 37.9 µM), for inactives: at the top dose activity change, negative = inhibition, actives largely listed as inhibitors. AID 540256, 2011. actives 1.2% (n = 300,000). Lassa virus pseudotype entry inhibition, cell reporter; calls by dose curve; tested in HEK293 cells; note: potency is the fitted concentration of half-maximal effect; % is set by controls: 0 for no effect and ±100 for the full control effect; nearly all actives have a fitted effect of over 50% in size
SARS PLP yeast: qHTS of Yeast-based Assay for SARS-CoV PLP | S. cerevisiae expressing SARS-CoV PLpro, growth rescue | Potency, µM (series often up to 32.9 µM), without a hit: top-dose activity, positive = growth rescue, most hits filed as activators | actives 0.19% (n = 330,000); calls by dose curve; note: potency is the fitted concentration of half-maximal effect; 0% is about no effect; nearly all actives have a fitted effect of over 55% in size
HCV inhibitor: qHTS Assay for Inhibitors of Hepatitis C Virus (HCV); AID 651820, 2012; Potency, µM (doses to about 41.8 µM), for the others: at the top dose activity change, negative = inhibition, hits mostly inhibitors; actives 3.4% (n = 340,000); Huh7.5.1 HCVcc-Cre infection, luciferase reporter, 44 h; active = well fitted inhibition curve with a large enough effect; inconclusive = small, poorly fitted or top-dose-only effect, or another doubt; inactive = no such curve, though single readings can be large or run the other way; note: potency is the fitted concentration of half-maximal effect; % is set by controls: 0 for no effect and ±100 for the full control effect
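Infectious HCVcc-Cre (~0.5 moi) was added to cells just after compound, with cells seeded 4 h earlier at 1,000 per well. Luciferase activity after 44 h culture reported infection; substrate was incubated 15 min at room temperature before reading.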
HCMV inh: qHTS Assay for inhibitors of the human cytomegalovirus (HCMV). AID 1259415, 2018. activity change, negative = inhibition, % at 57.5 µM. HFF cells, HCMV-luciferase reporter, 72 h; stronger effect = lower value. actives 4.5% (n = 410,000); in the data active = activity change below about -60%; inconclusive = no clear call, values can overlap the other calls; inactive = above about -39%; note: % is set by controls: 0 for no effect and ±100 for the full control effect
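Two-dose cell screen: HFF monolayers treated with compounds and infected with luciferase-expressing HCMV at 1 PFU/cell, 72 h at 37C, then lysed for luciferase measurement.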
Marburg entry inh: qHTS for inhibitors of binding or entry into cells for Marburg Virus; Marburg virus pseudotyped entry inhibition, cell reporter; actives 1.8% (n = 300,000); Potency, µM (titrated, usually from 37.8 µM), for the others: top-dose activity change, negative = inhibition, actives largely listed as inhibitors; calls by dose curve; tested in HEK293 cells; note: potency is the fitted concentration of half-maximal effect; % is set by controls: 0 for no effect and ±100 for the full control effect
FMDV inh: High Throughput Screening for Foot and Mouth Disease Virus Antivirals | FMDV antiviral cell-based qHTS | Potency, µM (titrated, usually from 57.9 µM), for inactives: at the highest dose activity change, negative = inhibition, usual class: inhibitors | actives 1.2% (n = 410,000); calls by dose curve; tested in HEK293T cells; note: read-out not given here; potency is the fitted concentration of half-maximal effect; % is set by controls: 0 for no effect and ±100 for the full control effect; nearly all actives have a fitted effect of over 45% in size
Starred values were filed as active, the others as inactive; ? = inconclusive; · = no result given; [ ] = remark or other dose.

SMILES	LASV entry inh	SARS PLP yeast	HCV inhibitor	HCMV inh	Marburg entry inh	FMDV inh
C=C1C(C)(C)[C@@H]2CC[C@]1(C(=O)Nc1nccs1)C2	·	·	·	·	-9%	·
O=[N+]([O-])c1nn(-c2ccc3c(c2)OCCO3)n(O)c1=NC1CCN(Cc2ccccc2)CC1	·	2%	?	-35	·	4%
CN1CCN(c2ncc3ncc(=O)n(-c4ccccc4)c3n2)CC1	·	·	·	·	·	-4%
Cc1cc(N/N=C/c2ccccc2[N+](=O)[O-])nc(-n2nc(C)cc2C)n1	?	-3%	2.5µM*	-99*	?	?
CCN(CC)CC(O)COc1ccc2c(c1)OCO2 (stereo unspecified)	2%	-5%	3%	-98*	?	-19%
CCOc1ccccc1N(CC(=O)Nc1ccc(OC)c(Cl)c1)S(=O)(=O)c1ccccc1	?	·	·	-62*	·	-7%
CCCN(Cc1ccc(N(C)C)cc1)CC1CC1	15%	-10%	7%	7	-9%	·
Cc1ccc(C2=NOC(=O)/C2=C\C=C\c2ccccc2)cc1	?	-6%	?	-109*	?	14µM*
Cc1ccc(OCc2nc(-c3ccccn3)no2)c(Br)c1	?	-15%	-1%	0	?	-51%
CN1C(=O)N(C)c2ccc(Br)c3cccc1c23	·	0%	14µM*	?	·	-12%
Cc1ccc(S(=O)(=O)N2CCC(C(=O)NNC(=O)c3cccnc3)CC2)cc1	?	1%	7%	20	17%[46.1 µM]	0%
COc1ccccc1-c1nn2c(=O)cc(CN3CCN(S(=O)(=O)c4ccc(C)cc4)CC3)nc2s1	?	·	·	9	·	15%
COc1cccc2cc(C(=O)NCc3ccco3)c(=Nc3ccc(C(=O)O)cc3)oc12	4%	9%	13%	-78*	8%	·
O=C1NCCC/C1=N/Nc1cc(F)ccc1F	·	-6%	-22%	-24	·	52%
COc1cc(-c2ccc(Nc3ccccc3C(=O)O)c(OC)c2)ccc1Nc1ccccc1C(=O)O	?	4%	3%	-68*	?	-23%
CC(C)n1nnnc1C1c2ccccc2C(=O)N1Cc1cccnc1 (stereo unspecified)	·	·	·	-15	·	-19%
Cc1ccccc1-n1c(/C=C/c2ccccc2F)nc2ccccc2c1=O	1%[46.1 µM]	·	·	-85*	·	?
CCOC(=O)c1c(C)[nH]c(C)c1S(=O)(=O)NCC(=O)Nc1cccc(Cl)c1	-16%[46.1 µM]	·	·	0	·	33%
CSc1cc(-c2ccncc2)nc(-c2ccc(Cl)cc2)c1	14%	-4%	?	·	4.5µM*	-6%
O=S(=O)(c1cccs1)N1CCN(CCOc2ccc(Cl)cc2)CC1	·	-4%	?	-82*	·	?
Oc1cc(-c2nc3ccccc3s2)cc2c1OCCN(Cc1cn[nH]c1-c1ccc(Cl)cc1)C2	·	·	·	·	·	10%
CCn1cc(C=C2C(=O)N(C)C(=O)N(C)C2=O)c2ccccc21	4%[46.1 µM]	2%	14%	33	4%[46.1 µM]	-25%
CN1CCN(C(c2ccc(Cl)cc2)c2cc(Cl)c3cccnc3c2O)CC1 (stereo unspecified)	10µM*	-23%	?	264	?	-3%
O=c1c2sc(-c3ccccc3)cc2nc2n1CCC2	?	-60%	8%	27	4.5µM*	-48%
CN(C)c1ncc2nc(-c3ccccc3)c(=O)n(CCC#N)c2n1	·	·	·	·	·	-15%
SMILES	LASV entry inh	SARS PLP yeast	HCV inhibitor	HCMV inh	Marburg entry inh	FMDV inh
O=C(NCc1cccs1)c1ccc(Cn2c(SCc3ccc(F)cc3)nc3cccnc32)cc1	-15%[46.1 µM]	·	·	-63*	·	-22%
Cc1ccc(C(C)C)c(OCC(=O)Nc2ccc3c(c2)nc(CCN2CCCCC2)n3C)c1	·	0%	10µM*	-81*	·	-20%
Cc1ccc(-c2nn(-c3ccc(F)cc3F)c3c2cnc2ccc(F)cc23)cc1	-16%[46.1 µM]	·	·	10	·	?
CCc1c(N)nc(N)nc1Nc1ccccc1C	7%	·	-16%	-20	-16%	-27%
Cc1ccc(-c2csc(NC(=S)NC(=O)/C=C/c3ccco3)n2)cc1	?	-4%	13µM*	-37	?	15%
CC1(C)Cc2c(c(N3CCOCC3)nc3sc4c(NN)ncnc4c23)CS1	-10%	2%	?	-88*	?	-5%
Cc1ccccc1-c1nc(CN2CCC(C(=O)NCCCN3CCCC3)CC2)c(C)o1	?	-4%	14µM*	-17	?	0%
CCOC(=O)Cc1csc(SCC(=O)c2c(N)n(CC(C)C)c(=O)n(C)c2=O)n1	?	9%	7.9µM*	-3	?	11µM*
CCOC(=O)Cc1c(C)nc2c(-c3cccc(Br)c3)c[nH]n2c1=O	16µM*	5%	?	-93*	?	-18%
O=C(Nc1ccccc1N1CCCCC1)c1ccc(F)cc1	-13%	-14%	?	-25	-17%	0%
CC(NC(=O)c1ccc(CSc2nc3ccncc3n2Cc2ccc(F)cc2)cc1)c1ccccc1 (stereo unspecified)	-20%[46.1 µM]	·	·	-33	?	-24%
Cc1cc(NC(=O)CCC(=O)N(Cc2cccs2)C(C(=O)NC2CCCC2)c2ccccc2)no1 (stereo unspecified)	-18%	-1%	?	-17	11µM*	?
CC(C)CN=C(NS(=O)(=O)c1ccccc1)C(Cl)(Cl)Cl	?	-30%	5µM*	-100*	?	?
c1cncc(-c2nc(N3CCCCCC3)c3ccccc3n2)c1	?	-15%	?	-31	?	?
Cc1[nH]n(-c2ccccc2)c(=O)c1N=Nc1ccccc1C(=O)O	·	1%	-11%	-14	·	39%
COc1ccccc1-c1nc(C#N)c(N2CCN(Cc3ccccc3)CC2)o1	-22%	-13%	11µM*	-33	-23%	?
COc1cccc(CNC(=O)CCCSc2ccccc2)c1	9%	3%	?	20	16%[46.1 µM]	47%
CCOc1ccccc1OCC(=O)Nc1cc(S(=O)(=O)N2CCCCC2)ccc1N1CCN(CC)CC1	-1%	-4%	?	2	?	-22%
CCCS(=O)(=O)N1CCN=C1SCc1ccc(F)cc1	·	1%	8%	0	·	0%

Screens deposited in PubChem by National Center for Advancing Translational Sciences (NCATS).
